hcDAF-12 act: H. contortus DAF-12 activation, primary screen. AID 652067. HEK293 hcDAF-12 lit1-tk-luc reporter, luminescence; 0% DMSO, 100% Δ7-dafachronic acid. 1.4% of 370,000 active. activation, % at 6.8 µM;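 active = activation above the mean of all tested compounds plus 3 SD, cut at about 5.5% in these data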;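 also: 100% = response to 3 µM Δ7-dafachronic acid high control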
hgDAF12 agonist: activates the H. glycines DAF-12 receptor ligand-binding domain; activation, % at 6.8 µM; HEK293 GAL4-hgDAF12 UAS-luciferase reporter, agonist luminescence; normalized to butyrate control; 1.8% of 370,000 active;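 active = activation above a cutoff set at the mean of all screened compounds plus 3 SD, cut at about 10% in these data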;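 also: 0% = DMSO wells and 100% = sodium butyrate wells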
DAX1 inh-1: blocks DAX1 repression of SF-1 activated StAR promoter. HEK293T StAR-luciferase reporter, SF-1/DAX-1 repression relief. inhibition, % at 6.8 µM. 1.1% of 370,000 active. AID 652010;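 active = inhibition above the mean over all tested compounds plus 3 SD, cut at about 3.6% in these data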;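 also: 0% = DAX-1 cells with DMSO and 100% = cells lacking DAX-1 with DMSO; higher inhibition means more luminescence from relief of DAX-1 repression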
ssDAF-12 act: activates DAF-12 receptor from parasite S. stercoralis; HEK293 ssDAF-12/GRIP1 lit1-tk-luc reporter, luminescence; % of 3 µM dafachronic acid response; activation, % at 6.8 µM; 1% of 370,000 active;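 active = activation above the mean over all tested compounds plus 3 SD, cut at about 0.9% in these data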;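 also: 0% = DMSO-only wells and 100% = 3 µM delta7-dafachronic acid wells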
SMARCA2 activ: activators of SMARCA2 function; MG213 cells, MMTV-luciferase reporter, dexamethasone, overnight; activation, % at 9.1 µM; 1% of 370,000 active; AID 652017; in the data active = activation above about 7.8%;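 also: 0% = vehicle wells and 100% = reference activator wells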
DAX1 inh-2: inhibits human nuclear receptor DAX1. P51843. 0.99% of 340,000 active. AID 504766. inhibition, % at 6.75 µM. HEK293 Gal4-DAX1 luciferase reporter, luminescence;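 active = inhibition above the mean over all tested compounds plus 3 SD, cut at about 4.2% in these data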;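 also: 0% = DAX1-transfected cells with DMSO and 100% = empty-vector control cells with DMSO; inhibition shows as a rise in luminescence from relieved DAX1 repression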
Target sequence (P51843 207-470 limits assumed): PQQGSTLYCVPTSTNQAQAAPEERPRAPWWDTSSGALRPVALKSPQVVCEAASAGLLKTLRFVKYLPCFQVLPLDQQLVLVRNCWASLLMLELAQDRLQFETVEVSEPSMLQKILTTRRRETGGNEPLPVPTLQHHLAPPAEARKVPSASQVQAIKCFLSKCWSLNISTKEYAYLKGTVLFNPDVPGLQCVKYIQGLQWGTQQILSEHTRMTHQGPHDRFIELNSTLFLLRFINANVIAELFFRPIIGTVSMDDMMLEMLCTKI
DAX1 inh confirm: NR0B1 (human) inhibition, confirmation; shares compounds with DAX1 inh-1; HEK293T StAR-promoter luciferase reporter, SF-1/DAX-1 repression; inhibition, % at 6.8 µM; 87% of 2,400 active; AID 652134;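 active = inhibition above the average of every tested compound plus 3 SD, cut at about 3.8% in these data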;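 also: 0% = DAX-1 cells with DMSO and 100% = no DAX-1 control cells with DMSO; active compounds raise luminescence by relieving repression of the StAR reporter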
Target sequence (P51843 whole entry, looked up): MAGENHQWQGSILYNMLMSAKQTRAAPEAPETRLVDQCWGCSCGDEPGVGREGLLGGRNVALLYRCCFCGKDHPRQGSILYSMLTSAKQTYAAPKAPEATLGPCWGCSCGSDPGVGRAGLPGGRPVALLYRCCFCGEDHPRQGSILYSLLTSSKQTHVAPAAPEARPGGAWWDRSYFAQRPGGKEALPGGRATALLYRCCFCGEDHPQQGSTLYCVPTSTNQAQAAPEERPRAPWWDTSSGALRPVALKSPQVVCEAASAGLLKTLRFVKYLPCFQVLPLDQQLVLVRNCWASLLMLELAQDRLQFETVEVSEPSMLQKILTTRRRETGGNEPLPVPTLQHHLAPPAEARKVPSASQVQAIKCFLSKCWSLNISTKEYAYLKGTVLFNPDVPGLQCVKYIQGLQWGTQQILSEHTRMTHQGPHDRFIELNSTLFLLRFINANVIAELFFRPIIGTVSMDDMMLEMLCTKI
SF1 mutant ctr: counter-screen for DAX1 inhibitors: nonselective inhibitors with SF-1 AF2 mutant. shares compounds with DAX1 inh-1. HEK293 StAR-luciferase, luminescence. inhibition, % at 6.8 µM. 78% of 2,400 active. AID 652136;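 active = inhibition above the mean of all tested compounds plus 3 SD, cut at about 3% in these data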;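 also: 0% = DAX-1 transfected cells with DMSO and 100% = cells without DAX-1 with DMSO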
LXR ag: LXR-beta agonism as hcDAF-12 counter-screen. shares compounds with hcDAF-12 act. HEK293 Gal4-LXR tk-luc reporter, luminescence, 24 h; normalized: DMSO 0%, positive control 100%. activation, % at 6.8 µM. 3,400 tested, under 10 active;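 active = mean percent activation of the reporter above a cutoff set as the average over tested compounds plus their standard deviation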
hcDAF12 ag: confirmation of H. contortus DAF-12 agonists. shares compounds with hcDAF-12 act. HEK293 hcDAF-12 lit1-tk-luc reporter, luminescence; % of Δ7-dafachronic acid response. activation, % at 6.8 µM. 61% of 3,400 active. AID 743032;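 active = mean activation across triplicate tests above the threshold derived from the earlier primary screen, cut at about 5.5% in these data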;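 also: 0% = DMSO only wells and 100% = 3 µM Δ7-dafachronic acid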
hgDAF12 ag: hgDAF-12 agonism, confirmation assay; 80% of 3,300 active; HEK293 GAL4-hgDAF12 luciferase reporter, agonist mode; percent of butyrate response; activation, % at 6.8 µM; shares compounds with hgDAF12 agonist;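 active = mean activation over triplicate wells above the hit cutoff derived from the earlier primary screen, cut at about 11% in these data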;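 also: 0% = DMSO low control and 100% = 2 mM sodium butyrate high control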
LXR ag 2: activates human LXR-beta, counter-screen for DAF-12 agonists | shares compounds with hgDAF12 agonist | HEK293 Gal4-LXR luciferase reporter, 24 h | AID 743051 | activation, % at 6.8 µM | 3,300 tested, under 10 active;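 active = mean activation of the triplicate above a set limit carried over from the primary screen, none filed active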
Starred values were filed as active, the others as inactive. Shown are actives, neighbours in structure and some others; about 4.8% of the full set was active somewhere.

Screening Cc1ccc(C(=O)NC2CCC(C)CC2)s1 (configuration not stated) returned hcDAF-12 act 3.6, hgDAF12 agonist 19.5*, DAX1 inh-1 13.8*, ssDAF-12 act 1.0*, SMARCA2 activ 5.8, DAX1 inh-2 0.8, DAX1 inh confirm 15.4*, SF1 mutant ctr 6.6*, hgDAF12 ag 18.0* and LXR ag 2 0.8.
O=C(CSc1ccccc1)Nc1ccc2c(c1)OCCO2 was read as hcDAF-12 act 5.5, hgDAF12 agonist 15.4*, DAX1 inh-1 11.4*, ssDAF-12 act 1.0*, SMARCA2 activ 2.5, DAX1 inh-2 2.9, DAX1 inh confirm 13.9*, SF1 mutant ctr 7.5*, hgDAF12 ag 14.9* and LXR ag 2 0.8.
For N/C(=N\OC(=O)c1ccc2ccccc2c1)c1ccccc1Cl the results were hcDAF-12 act 3.9, hgDAF12 agonist 13.8*, DAX1 inh-1 8.8*, ssDAF-12 act -0.3, SMARCA2 activ 5.9, DAX1 inh-2 2.2, DAX1 inh confirm 0.6, SF1 mutant ctr 3.5*, hgDAF12 ag 12.8* and LXR ag 2 0.4.
For O=C(/C=C1\OCc2ccccc21)c1ccccc1 the results were hcDAF-12 act 9.5*, hgDAF12 agonist 19.4*, DAX1 inh-1 5.6*, ssDAF-12 act 1.3*, SMARCA2 activ 7.4, DAX1 inh confirm 7.2*, SF1 mutant ctr 4.8*, LXR ag 0.9, hcDAF12 ag 10.8*, hgDAF12 ag 17.1* and LXR ag 2 0.7.
For CCOC(=O)[C@]12CCCCC/C=C\1N(Cc1ccc(OC)cc1)C(=O)[C@H]2CC(=O)N1CCCC1 the results were hcDAF-12 act -0.1, hgDAF12 agonist -2.6, DAX1 inh-1 -0.6, ssDAF-12 act -1.1 and SMARCA2 activ -3.8.
`CN1OC[C@@H]2CN[C@H](c3ccc(-c4cccc(F)c4)cc3)C[C@@H]21` gave hcDAF-12 act 2.1, hgDAF12 agonist 13.4*, DAX1 inh-1 6.2*, ssDAF-12 act 0.1, SMARCA2 activ -0.2, DAX1 inh-2 4.0, DAX1 inh confirm 6.3*, SF1 mutant ctr 2.2, hgDAF12 ag 7.0 and LXR ag 2 0.4.
For C=CCN1C(=O)N/C(=C/c2ccc(N3CCOCC3)o2)C1=O the results were hcDAF-12 act -1.0, hgDAF12 agonist 0.1, DAX1 inh-1 -0.9, ssDAF-12 act -0.8 and SMARCA2 activ 5.5.
`O=C(NC1CCCCN(Cc2ccc(Cl)cc2)C1=O)c1ccc2ccccc2c1` (configuration not stated) gave hcDAF-12 act -3.4, hgDAF12 agonist 5.1, DAX1 inh-1 1.3, ssDAF-12 act -0.8 and SMARCA2 activ 0.8.
For Cc1nc2nc(-c3ccccc3)cn2nc1C the results were hcDAF-12 act 6.2*, hgDAF12 agonist 13.7*, DAX1 inh-1 4.8*, ssDAF-12 act 0.1, SMARCA2 activ 3.1, DAX1 inh-2 3.2, DAX1 inh confirm 11.4*, SF1 mutant ctr 5.1*, hgDAF12 ag 11.9* and LXR ag 2 0.8.
`COc1ccc(C(=O)/C=C/c2ccc(OCc3ccccc3)cc2)cc1CSCC(=O)O` gave hcDAF-12 act -0.9, hgDAF12 agonist 1.3, DAX1 inh-1 -2.8, ssDAF-12 act -1.4, SMARCA2 activ -1.4 and DAX1 inh-2 -0.4.
Screening Cc1ccc(C(=O)Nc2ccc(F)cc2F)o1 returned hcDAF-12 act 0.0, hgDAF12 agonist 1.6, DAX1 inh-1 -0.1, ssDAF-12 act -0.3, SMARCA2 activ -2.0 and DAX1 inh-2 -0.1.
For CC(CNC(=O)COC(=O)c1cccs1)c1ccccc1 (configuration not stated) the results were hcDAF-12 act -0.4, hgDAF12 agonist 1.4, DAX1 inh-1 -1.7, ssDAF-12 act -1.4, SMARCA2 activ 1.2 and DAX1 inh-2 0.8.
CCc1sc(C(=O)Nc2ncccc2O)cc1C was read as hcDAF-12 act 7.9*, hgDAF12 agonist 21.8*, DAX1 inh-1 21.9*, ssDAF-12 act 1.0*, SMARCA2 activ 1.5, DAX1 inh-2 -1.5, DAX1 inh confirm 15.0*, SF1 mutant ctr 6.2*, LXR ag 1.4, hcDAF12 ag 7.9*, hgDAF12 ag 25.7* and LXR ag 2 0.8.
`COc1ccc2cc(CCC(C)=O)ccc2c1` gave hcDAF-12 act 2.7, hgDAF12 agonist 14.4*, DAX1 inh-1 5.2*, ssDAF-12 act 0.4, SMARCA2 activ 3.3, DAX1 inh-2 2.5, DAX1 inh confirm 9.6*, SF1 mutant ctr 7.9*, hgDAF12 ag 16.0* and LXR ag 2 0.6.
Screening COc1cc(OC)c2c(=O)cc(-c3ccccc3)oc2c1 returned hcDAF-12 act 2.8, hgDAF12 agonist 15.7*, DAX1 inh-1 4.7*, ssDAF-12 act -0.5, SMARCA2 activ -0.2, DAX1 inh-2 3.6, DAX1 inh confirm 4.7*, SF1 mutant ctr 0.7, hgDAF12 ag 8.9 and LXR ag 2 0.4.
Screening Cc1cc(-c2ccncc2)n2ncc(-c3ccccc3)c2n1 returned hcDAF-12 act 10.8*, hgDAF12 agonist 19.3*, DAX1 inh-1 13.1*, ssDAF-12 act 2.5*, SMARCA2 activ 6.2, DAX1 inh confirm 18.8*, SF1 mutant ctr 9.5*, LXR ag 1.7, hcDAF12 ag 10.9*, hgDAF12 ag 22.9* and LXR ag 2 0.8.
O=C(/C=C/c1ccccc1)Nc1ccc2c(c1)OCCO2 was read as hcDAF-12 act 4.4, hgDAF12 agonist 17.8*, DAX1 inh-1 7.4*, ssDAF-12 act 0.7, SMARCA2 activ 3.5, DAX1 inh-2 -0.6, DAX1 inh confirm 14.1*, SF1 mutant ctr 6.5*, hgDAF12 ag 23.1* and LXR ag 2 1.2.

Source: PubChem
